Bioassay records: PubChem BioAssay, Sanford-Burnham Center for Chemical Genomics
This is a sample that favours compounds with a hit; in the whole collection about 4% have one here.
TIM10 inh: inhibits growth of TIM10 yeast strain | S. cerevisiae TIM10 strain growth, BacTiter-Glo luminescence, 24 h | inhibition, % at 10 µM | hit rate 1.4% among 330,000;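 active = inhibition of 40% or more at the single tested concentration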;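 note: wild-type TIM10 isogenic control strain grown at permissive 25 °C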
NALP1 yeast inh: inhibitors of NALP1 inflammasome in yeast; S. cerevisiae NALP1/ASC/caspase-1 growth, X-gal OD620, 72 h; inhibition, % at 10 µM; hit rate 0.61% among 280,000; AID 2071; in the data active = inhibition mostly above about 24%, no sharp cut-off; inactive = mostly below about 32%
tim23-1 inh: tim23-1 yeast growth inhibition; S. cerevisiae tim23-1 growth, BacTiter-Glo luminescence, 24 h; inhibition, % at 20 µM; hit rate 1.3% among 330,000; AID 463212;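 active = growth inhibition of the mutant yeast at or above 50%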;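 note: temperature-sensitive mutant grown at 25 °C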
tim10-1 inh: inhibits growth of tim10-1 mutant yeast | AID 463190 | S. cerevisiae tim10-1 ts strain growth, BacTiter-Glo, 24 h | inhibition, % at 20 µM | hit rate 2.2% among 330,000;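 active = inhibition of at least 40%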;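 note: mutant grown at 25 °C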
NLRP3 yeast inh: NALP3 inhibition in yeast; Yeast reconstituted NLRP3/ASC/caspase-1, beta-gal luminescence, 24 h; inhibition, % at 10 µM; hit rate 0.39% among 330,000; AID 2825;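 active = inhibition of 50% or more; inactive = inhibition below 50%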
NALP3 confirm: NALP3 inhibition confirmation in yeast; shares compounds with NLRP3 yeast inh; inhibition, % at 10 µM; AID 435006; yeast expressing human NALP3, luminescence; hit rate 81% among 1,300; in the data active = inhibition above about 48%
Casp1-ASC yeast: active in yeast caspase-1-ASC counter-screen for NALP3 inhibitors; shares compounds with NLRP3 yeast inh; yeast expressing Caspase-1-ASC, luminescence counter screen; inhibition, % at 10 µM; hit rate 66% among 1,000; AID 488784
NALP3 retest: confirmation retest of NALP3 inhibitors in yeast; shares compounds with NLRP3 yeast inh; yeast expressing human NALP3, luminescence read-out; inhibition, % at 10 µM; hit rate 53% among 1,000; AID 488794
Each line names hits and unclear results; the compound was inactive in the other large screens (follow-up assays come after a bar, where shown). Cut-off read from the data, not from the text of the source, unless noted: active = inhibition above about 50%; inactive = the rest.

S=C1SCN(Cc2cccnc2)CN1Cc1cccnc1	NALP1 yeast inh 69.3, NLRP3 yeast inh 56.8 | NALP3 confirm 58.2 | Casp1-ASC yeast inactive | NALP3 retest inactive
COc1ccccc1C(=O)Nc1nnc(-c2ccco2)s1	NLRP3 yeast inh 55.5 | NALP3 confirm 57.0 | Casp1-ASC yeast 68.1 | NALP3 retest 54.7
CO/N=C(\Cn1ncc(N2CCCC2)c(Br)c1=O)c1ccc(Cl)cc1	NLRP3 yeast inh 76.8 | NALP3 confirm 68.9 | Casp1-ASC yeast 78.1 | NALP3 retest 57.4
NCCc1nnc(SCC(=O)Nc2ccc(Br)cc2)o1	NLRP3 yeast inh 58 | NALP3 confirm 70 | Casp1-ASC yeast 53 | NALP3 retest inactive
COc1cc(Cl)c(S(=O)(=O)N2CCCC2)cc1Cl	NLRP3 yeast inh 66 | NALP3 confirm 70
Cn1ncc2c(Nc3ccc(O)cc3)nc(Cl)nc21	none
CC(C)C(=O)Nc1ncc2c(n1)CC(c1cccs1)CC2=O (centres undefined)	none
O=C(NC1CCN(S(=O)(=O)c2cccc(Cl)c2)CC1)C1CCCCC1	NLRP3 yeast inh 53.2 | NALP3 confirm 55.8 | Casp1-ASC yeast inactive | NALP3 retest inactive
O=C(Nc1ccc(F)cc1)c1cccc2c1C(=O)N(CC1CCCO1)C2 (centres undefined)	none
COc1ccccc1C(=O)NC(=O)COC(=O)CN1C(=O)NC(C)(C)C1=O	none (no result: NALP1 yeast inh)
CN(C(=O)COC(=O)c1cc(=O)[nH]c2ccccc12)c1ccccc1	none (no result: NALP1 yeast inh)
O=[N+]([O-])c1cc(/C=N/O)ccc1Sc1ccccc1	none
CCc1ccc(C(=O)NNc2ccc(C)c(Cl)c2)cc1	NLRP3 yeast inh 53.2 | NALP3 confirm 53.2 | Casp1-ASC yeast inactive | NALP3 retest inactive
COC(=O)c1sccc1NC(=O)c1ccc(Br)o1	NLRP3 yeast inh 52.6 | NALP3 confirm inactive | Casp1-ASC yeast inactive | NALP3 retest inactive
CCCCc1cc(=O)oc2c(CN(CC)CC)c(O)c(Cl)cc12	none
O=C(O)c1ccc(Cn2cc(/C=C\[N+](=O)[O-])c3ccccc32)o1	none
COc1ccccc1C1=NOC(COc2ccc3c(C)cc(=O)oc3c2)C1 (centres undefined)	NALP1 yeast inh 40
O=C(Nc1nc(-c2nc3ccccc3s2)cs1)c1ccco1	none
CC1Sc2ccc(C(=O)OCc3ccccc3Cl)cc2NC1=O (centres undefined)	none (no result: NALP1 yeast inh)
Cc1ccccc1NC(=S)NC(=O)C1CCCCC1	none
CCN(CC)c1ccc(NC(=O)COc2ccc(C)cc2)cc1	none | NALP3 confirm inactive | Casp1-ASC yeast inactive | NALP3 retest inactive
CC(=O)Oc1c(I)cc(I)cc1C(=O)Nc1ccc(Cl)cc1	NLRP3 yeast inh 59.8 | NALP3 confirm 77.0 | Casp1-ASC yeast inactive | NALP3 retest 57.6
COc1ccc(N=Nc2ccc3ccccc3c2)c(O)c1	none
CNC(=O)CSCc1cnn(-c2ccccc2)c1-n1cccc1	NALP1 yeast inh 41
CCCNC(=S)N1CC2(C)CN(C(=O)C(=O)OC)CC(C)(C1)C2=O	none
CCN(CC)C(=S)SCC(=O)c1ccc(Br)cc1	NLRP3 yeast inh 55.2 | NALP3 confirm 63.6
CC1(C)c2ccccc2-n2c1cc1oc(=O)cc(O)c1c2=O	NLRP3 yeast inh 76.1 (no result: NALP1 yeast inh) | NALP3 confirm 80.0 | Casp1-ASC yeast 66.8 | NALP3 retest 72.2
COCc1cc(N2CCOCC2)nc(SCc2ccc(Cl)cc2)n1	NLRP3 yeast inh 57.9 | NALP3 confirm 47.1 | Casp1-ASC yeast 68.0 | NALP3 retest inactive
COc1cc(Cl)ccc1OCc1cc(C(=O)N2CCN(C)CC2)no1	none
Cc1ccc2nc(NC(=O)Cc3cccs3)sc2c1	NLRP3 yeast inh 52.1 | NALP3 confirm 63.3 | Casp1-ASC yeast 50.8 | NALP3 retest 53.3
Cc1cccc(NC(=O)c2ccc(S(=O)(=O)N3CCCCC3)cc2)n1	none
COc1cc(S(=O)(=O)N2CCCC2)c(C)cc1C	NLRP3 yeast inh 60 | NALP3 confirm 77 | Casp1-ASC yeast 58 | NALP3 retest inactive
O=C(CNC(=O)c1ccccc1)OCc1nnc(-c2ccccc2)o1	none (no result: NALP1 yeast inh)
